One test concerns MKL-2. In words: qHTS assay to identify novel small-molecules to repurpose for Merkel cell carcinoma treatment (AID 1296009). Further: nearly all actives have a fitted effect of over 60% in size. Particulars: MCC and control cell lines, CellTiter-Glo viability, 72 h; series mostly up to 46 µM. The essentials: (§1)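 Luminescence from CellTiter-Glo, read 10 min after addition at room temperature, reported viability following a 72 hr, 37 degree celsius treatment with NPC or MIPE compounds in titration; values normalized to plate controls.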
On the technique in general: qHTS replaces the single test concentration by a dilution series.

In a further test the test system is C33A. Put plainly: Primary qHTS to identify gynecologic anti-cancer compounds using libraries of approved drugs and bioactive compounds (AID 1345084). Further: nearly all actives have a fitted effect of over 55% in size. Particulars: Gynecologic cancer cell panel viability, ATPlite luminescence, 48 h; series mostly up to 57.5 µM. The essentials: (§2)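 Five-concentration response, 48 h; readout is ATP-driven luciferase luminescence.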

A further test has as its system CASKI. The test is described as above. Particulars: Gynecologic cancer cell panel viability, ATPlite luminescence, 48 h; series mostly up to 57.5 µM. The essentials:
as §2

The test system of another test is Es-2. The test is described as above. Particulars: Gynecologic cancer cell panel viability, ATPlite luminescence, 48 h; series mostly up to 57.5 µM. The method, boiled down: as §2
For orientation: Cellular ATP, detected with luciferase, serves as a proxy for viable cell number.

A further test concerns HeLa. Described as above. Particulars: Gynecologic cancer cell panel viability, ATPlite luminescence, 48 h; series mostly up to 57.5 µM. The essentials: as §2
The test system of another test is Hek293T. Described as above. Particulars: Gynecologic cancer cell panel viability, ATPlite luminescence, 48 h, control line for the selectivity index; series mostly up to 57.5 µM. The essentials:
as §2

The next test concerns CAOV3. The description is as above. Particulars: Gynecologic cancer cell panel viability, ATPlite luminescence, 48 h; series mostly up to 57.5 µM. The essentials:
as §2

The subject of another test is UISO. In words: qHTS assay to identify novel small-molecules to repurpose for Merkel cell carcinoma treatment (AID 1296009). Further: nearly all actives have a fitted effect of over 60% in size. Particulars: MCC and control cell lines, CellTiter-Glo viability, 72 h; series mostly up to 46 µM. The essentials:
as §1

A further test relates to WaGa. The description is as above. Particulars: MCC and control cell lines, CellTiter-Glo viability, 72 h; series mostly up to 46 µM. The essentials:
as §1

Drawing on PubChem BioAssay (NCATS), this text covers Potency for 28 compounds.

Molecules are shown by their SMILES. Records with an inconclusive call do not appear. A number with no mark means an inactive call. The source made the active and inactive calls. The call rests on the fitted dose curve; in most records, active means well fitted curve in the direction sought with a large enough effect; inconclusive means small, poorly fitted or top-dose-only effect, or another doubt; inactive means no such curve, though single readings can be large; an effect the other way counts as inactive or inconclusive.
Potency means the concentration at half of the fitted maximal effect.

As for `CN(C(=O)CN(CCO)CC(=O)N(C)C(C)(C)Cc1ccccc1)C(C)(C)Cc1ccccc1`, in the test with MKL-2, the Potency was 16.8 µM (active). Also, the Potency result in the test on C33A, with CASKI, in the test with Es-2, with HeLa and with Hek293T was “inactive” in each case.

`c1ccc(-c2ccc(C(c3ccccc3)n3ccnc3)cc2)cc1` (centres undefined): the Potency entry in the test on C33A, in the test on CAOV3, with CASKI, in the test on Es-2 and with HeLa was “inactive” throughout.

Take `O=C(CCCN1CCC(O)(c2ccc(Br)cc2)CC1)c1ccc(F)cc1`: the Potency entry in the test on MKL-2, in the test with C33A, in the test with CASKI, in the test on Es-2, in the test on HeLa and with Hek293T was “inactive” in each case.

Regarding `CCCCCCCCCCOCC(O)CN` (centres undefined), the Potency is 23.7 µM (active) in the test with MKL-2 and 31.6 µM (active) in the test with CAOV3. In addition, the Potency result with HeLa and with Hek293T was “inactive” throughout.

With `Cc1cccc(C)c1NC(=O)CN1CCN(CCCC(c2ccc(F)cc2)c2ccc(F)cc2)CC1`, the Potency result in the test on UISO, in the test on WaGa, in the test with CASKI, in the test with Es-2 and with Hek293T was “inactive” throughout.

In the case of `CCN(CC)CCOC(=O)C(c1ccccc1)C1CCCCC1` (centres undefined), the Potency entry in the test with UISO, in the test with WaGa, in the test on C33A, in the test with CASKI, in the test with Es-2 and in the test with HeLa was “inactive” each time. For the same compound, the Potency entry with Hek293T was “inactive”.

`C[C@]12CCC(=O)C=C1[C@@H]1C[C@@H]1[C@H]1[C@@H]3[C@@H]4C[C@@H]4[C@@]4(CCC(=O)O4)[C@@]3(C)CC[C@@H]12`: the Potency result in the test with MKL-2, in the test with CAOV3, with CASKI, with Es-2 and in the test on Hek293T was “inactive” throughout. The Potency in the test on HeLa is 3.55 µM (active).

On to `C=C1C[C@H]2[C@@H]3C=C(C)C4=CC(=O)CC[C@]4(C)[C@H]3CC[C@]2(C)[C@@]1(OC(C)=O)C(C)=O`, for which the Potency entry in the test with UISO, in the test with C33A, in the test on CAOV3, with CASKI, with Es-2 and in the test with HeLa was “inactive” in each case. Besides, the Potency entry with Hek293T was “inactive”.

With `CCCOC(C(=O)OC1CCN(C)CC1)(c1ccccc1)c1ccccc1`, the Potency result in the test on UISO, with C33A, in the test on CAOV3, in the test on CASKI, in the test on Es-2 and in the test with HeLa was “inactive” each time. For the same compound, the Potency entry in the test on Hek293T is “inactive”.

Turning to `CC(C)(C)CC(C)(C)c1ccc(O)c(Cc2ccc(Cl)cc2Cl)c1`, the Potency entry in the test on C33A, with CAOV3 and in the test on CASKI was “inactive” in each case.

Consider `c1ccc(CNCCNCc2ccccc2)cc1`, for which the Potency result in the test with UISO, with WaGa, in the test on C33A, with CAOV3, in the test with CASKI and in the test with Es-2 was “inactive” throughout. Moreover, the Potency entry in the test with HeLa and in the test with Hek293T was “inactive” in each case.

Take `O=C(COc1ccc(Cl)cc1)N1CCN(Cc2ccc3c(c2)OCO3)CC1`: the Potency entry with UISO, in the test on C33A, in the test with CAOV3, in the test with CASKI, with Es-2 and in the test with HeLa was “inactive” throughout. Further, in the test with Hek293T, the Potency entry was “inactive”.

Consider `CCOC(=O)COc1ccc2c(C)c(CCN(CC)CC)c(=O)oc2c1Cl`, for which the Potency result in the test on UISO, in the test with C33A, with CAOV3, in the test on CASKI, in the test with HeLa and in the test on Hek293T was “inactive” each time.

As for `CCN(CCCc1ccccc1)CCCc1ccccc1`, the Potency result in the test on UISO, in the test on WaGa, in the test with C33A, in the test with CASKI, in the test with Es-2 and with HeLa was “inactive” in each case. The Potency entry in the test on Hek293T is “inactive”.

For the compound `COc1cc2c(cc1OC)C(C(C(=O)N(CCc1ccc(OC)c(OC)c1OC)CCc1ccc(OC)c(OC)c1OC)c1ccccc1)=NCC2` (centres undefined), the Potency entry with UISO, with C33A, in the test on CAOV3, in the test on CASKI, in the test on Es-2 and with HeLa was “inactive” in each case. Further, the Potency result with Hek293T is “inactive”.

Turning to `COc1c(C)c2c(c(O)c1C/C=C(\C)CCC(=O)O)C(=O)OC2`, the Potency with WaGa is 0.531 µM (active); with Es-2, 2.82 µM (active).

Take `Oc1ccc(Cl)cc1Sc1cc(Cl)ccc1O`: the Potency in the test on UISO is 18.8 µM (active); in the test with WaGa, 21.1 µM (active). In addition, the Potency result with CAOV3 and in the test with CASKI was “inactive” in each case.

`CC(O)(P(=O)(O)O)P(=O)(O)O`: the Potency result with UISO, in the test with WaGa, with C33A, in the test on CAOV3, in the test on CASKI and in the test on Es-2 was “inactive” each time. Also, the Potency result with HeLa and with Hek293T was “inactive” each time.

For the compound `CC(=O)N(O)CCCCCNC(=O)CCC(=O)N(O)CCCCCNC(=O)CCC(=O)N(O)CCCCCN`, in the test on WaGa, the Potency was 10.6 µM (active). Also, the Potency result in the test with CASKI and with HeLa was “inactive” throughout.

As to `O=C1[C@H]2CCCC[C@H]2C(=O)N1CCCCN1CCN(c2nsc3ccccc23)CC1`, the Potency in the test with UISO was 10.6 µM (active). The Potency result in the test with C33A, with CAOV3, in the test on CASKI, with Es-2 and in the test with HeLa was “inactive” each time.

Consider `O=C(OCC(O)CO)c1ccccc1Nc1ccnc2cc(Cl)ccc12` (centres undefined), for which the Potency entry in the test with C33A, in the test with CASKI, with Es-2, with HeLa and in the test with Hek293T was “inactive” in each case.

On to `C[C@]12CC[C@@H]3c4ccc(O)cc4CC[C@H]3[C@@H]1C[C@@H](O)[C@@H]2O`, for which the Potency result in the test with C33A, in the test with CAOV3, in the test with CASKI, in the test with Es-2 and with Hek293T was “inactive” in each case. In the test on HeLa, the Potency was 31.6 µM (active).

On to `CC(CCc1ccccc1)NCC(O)c1ccc(O)c(C(N)=O)c1` (centres undefined), for which the Potency entry with C33A, with CAOV3, with CASKI, in the test on Es-2, in the test on HeLa and in the test on Hek293T was “inactive” throughout.

As to `CCCCc1nc(Cl)c(CO)n1Cc1ccc(-c2ccccc2-c2nn[nH]n2)cc1`, the Potency result with C33A, in the test with CAOV3, in the test on CASKI, with Es-2, in the test on HeLa and with Hek293T was “inactive” in each case.

For `CN1C(CCl)Nc2cc(Cl)c(S(N)(=O)=O)cc2S1(=O)=O` (centres undefined), the Potency entry with C33A, in the test on CASKI, in the test with Es-2, with HeLa and in the test on Hek293T was “inactive” throughout.

`CC/C(=C(/CC)c1ccc(O)cc1)c1ccc(O)cc1`: the Potency entry with C33A, in the test on CAOV3, with CASKI, with Es-2, with HeLa and with Hek293T was “inactive” each time.

Regarding `CC(Cc1ccccc1)(NC(=O)CN)c1ccccc1` (centres undefined), the Potency entry with C33A, with CASKI, in the test on Es-2, with HeLa and in the test with Hek293T was “inactive” each time.

Take `CCOC(=O)[C@H](CCc1ccccc1)N[C@@H](C)C(=O)N1Cc2ccccc2C[C@H]1C(=O)O`: the Potency entry in the test with C33A, with CAOV3, in the test on CASKI, with Es-2, in the test with HeLa and in the test with Hek293T was “inactive” each time.
